In the supplement of paper PMC6607015:
Counter-ions that a name gives are not always drawn.

Key:
Conditions in all cases: compound concentration in added solution (µM; 5 µl added to 20 µl cells): 10; 18 h
[1] = system: A431; assay: LBPA endosome anti-LBPA integrated intensity (sum per cell), Z-score; higher = more LBPA staining
How it was run: (§1)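 Each value is a Z-score normalised in AcuityXpress from per-cell integrated LBPA or filipin intensity, taken over the whole cell or within LBPA endosomes. Duplicate 384-well imaging plates held 5 µl of 10 µM compound solution, onto which 3,500 HeLa MZ or A431 cells in 20 µl were seeded per well. After 18 h the cells were fixed in 4% PFA, stained with 6C4 anti-LBPA antibody, filipin, propidium iodide and CellTracker green, imaged four times per well at 20× and segmented in MetaXpress.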

[2] = system: HeLa MZ; assay: as above
How it was run: as §1

[3] = system: A431; assay: whole-cell filipin (free cholesterol) integrated intensity, Z-score; higher = more cholesterol staining
How it was run: as §1

[4] = system: HeLa MZ; assay: as above
How it was run: as §1

[5] = system: A431; assay: filipin (cholesterol) integrated intensity within LBPA endosomes, Z-score; higher = more cholesterol in LBPA endosomes
How it was run: as §1

[6] = system: HeLa MZ; assay: as above
How it was run: as §1

SMILES	LBPA endosome anti-LBPA integrated intensity (z-score) [1]	LBPA endosome anti-LBPA integrated intensity (z-score) [2]	whole-cell filipin (z-score) [3]	whole-cell filipin (z-score) [4]	filipin (z-score) [5]	filipin (z-score) [6]
CO[C@@]1(NC(=O)Cc2cccs2)C(=O)N2C(C(=O)O)=C(COC(N)=O)CS[C@@H]21 [Cefoxitin sodium salt]	-0.479	0.482	-0.426	-0.439	-0.487	-0.515
CN[C@@H]1[C@H](O[C@H]2[C@H](O[C@H]3[C@H](O)[C@@H](O)[C@H](NC(=N)N)[C@@H](O)[C@@H]3NC(=N)N)O[C@@H](C)[C@]2(O)CO)O[C@@H](CO)[C@H](O)[C@H]1O [Dihydrostreptomycin sulfate]	-0.602	-1.07	-1	-0.938	-0.56	-0.704
O=C(NC(Cc1cc(=O)[nH]c2ccccc12)C(=O)O)c1ccc(Cl)cc1 (configuration not stated) [Rebamipide]	-0.421	-0.707	-0.0406	0.196	-0.423	-0.367
NS(=O)(=O)c1cc(Cl)c(Cl)c(S(N)(=O)=O)c1 [Dichlorphenamide]	-0.34	-0.217	-0.00386	0.196	-0.409	-0.301
CCOC(=O)NNc1nncc2ccccc12 [Todralazine hydrochloride]	-0.642	-1.72	-0.897	-0.795	-0.572	-0.622
CN(C/C=C/c1ccccc1)Cc1cccc2ccccc12 [Naftifine hydrochloride]	-0.115	-0.525	0.224	-0.277	-0.136	-0.339
O=C(CCCN1CCC(O)(c2ccc(Br)cc2)CC1)c1ccc(F)cc1 [Bromperidol]	2.59	2.09	1.76	1.12	2.09	1.82
COc1ccc2c3c1O[C@H]1C[C@@H](O)C=C[C@@]31CCN(C)C2 [Galanthamine hydrobromide]	-0.594	-0.476	-0.752	-0.607	-0.584	-0.496
O=C(COc1ccc(Cl)cc1)N1CCN(Cc2ccc3c(c2)OCO3)CC1 [Fipexide hydrochloride]	-0.365	0.298	-0.792	-0.7	-0.47	-0.495
CCc1oc2ccccc2c1C(=O)c1cc(Br)c(O)c(Br)c1 [Benzbromarone]	-0.388	-0.283	-0.536	-0.296	-0.47	-0.42
Clc1ccc(C(Cn2ccnc2)OCc2csc3c(Cl)cccc23)c(Cl)c1 (configuration not stated) [Sertaconazole nitrate]	-0.364	1.08	0.486	1.1	-0.139	0.708
CC(C)(C(=O)c1cccnc1)c1cccnc1 [Metyrapone]	-0.435	-0.575	-0.128	-0.599	-0.359	-0.375
CCCC(CCC)C(=O)O [Valproic acid]	-0.476	1.11	0.263	2.69	-0.401	-0.484
COC(=O)[C@H]1[C@H]2C[C@@H]3c4[nH]c5cc(OC)ccc5c4CCN3C[C@H]2C[C@@H](OC(=O)c2cc(OC)c(OC)c(OC)c2)[C@@H]1OC [Reserpine]	3.11	2.24	2.19	1.75	2.34	1.96
CCn1cc(C(=O)O)c(=O)c2cc(F)c(N3CCNCC3)cc21 [Norfloxacin]	-0.548	-0.705	-0.938	-1.18	-0.584	-0.612
Cn1c(=O)c2nc[nH]c2n(C)c1=O [Theophylline monohydrate]	-0.668	-1.36	-0.516	-0.207	-0.57	-0.492
C#C[C@]1(O)CC[C@H]2[C@@H]3CCC4=Cc5oncc5C[C@]4(C)[C@H]3CC[C@@]21C [Danazol]	-0.455	-0.444	-0.615	-0.566	-0.449	-0.556
CC(=O)N(O)CCCCCNC(=O)CCC(=O)N(O)CCCCCNC(=O)CCC(=O)N(O)CCCCCN [Deferoxamine mesylate]	-0.408	-0.755	0.541	-0.469	-0.422	-0.499
COc1ccc(CN(CCN(C)C)c2ccccn2)cc1 [Pyrilamine maleate]	-0.379	0.813	-0.723	-0.374	-0.426	0.0714
CC(NCCc1ccc(O)cc1)C(O)c1ccc(O)cc1 (configuration not stated) [Ritodrine hydrochloride]	-0.357	0.237	-0.158	-0.199	-0.481	-0.491
O=C(O)Cc1ccc(-c2ccccc2)cc1 [Felbinac]	-0.537	-0.83	-0.402	-0.285	-0.525	-0.491
CC[N+](CC)(CC)CCC(O)(c1ccccc1)C1CCCCC1 (configuration not stated) [Tridihexethyl chloride]	-0.607	-0.578	-0.338	-0.512	-0.437	-0.697
CC(=O)N[C@@H](CC(C)C)C(=O)O [N-Acetyl-L-leucine]	-0.45	-0.158	-0.322	0.0999	-0.425	-0.357
Cc1cccc(Nc2ccccc2C(=O)O)c1C [Mefenamic acid]	-0.573	-1.34	-0.793	-0.4	-0.497	-0.72

SMILES	LBPA endosome anti-LBPA integrated intensity (z-score) [1]	LBPA endosome anti-LBPA integrated intensity (z-score) [2]	whole-cell filipin (z-score) [3]	whole-cell filipin (z-score) [4]	filipin (z-score) [5]	filipin (z-score) [6]
COc1ccc(/C=C/C(=O)Nc2ccccc2C(=O)O)cc1OC [Tranilast]	-0.353	-0.361	-0.609	-0.648	-0.443	-0.608
CCCCNc1cc(C(=O)O)cc(S(N)(=O)=O)c1Oc1ccccc1 [Bumetanide]	-0.516	-0.493	-0.507	-0.553	-0.588	-0.565
CC1(C)S[C@@H]2[C@H](NC(=O)Cc3ccccc3)C(=O)N2[C@H]1C(=O)O [Benzylpenicillin sodium]	-0.349	1.42	-0.101	2.18	-0.427	-0.552
CN(C)CCC(c1ccc(Br)cc1)c1ccccn1 (configuration not stated) [Brompheniramine maleate]	-0.686	-0.0361	-0.609	-0.596	-0.344	0.233
Nc1ccc(S(=O)(=O)Nc2ccccn2)cc1 [Sulfapyridine]	-0.468	-0.131	-0.33	-0.348	-0.499	-0.602
COc1ccc(Cl)cc1C(=O)NCCc1ccc(S(=O)(=O)NC(=O)NC2CCCCC2)cc1 [Glibenclamide]	-0.686	-1.35	-0.573	0.104	-0.559	-0.567
COc1cc(C(=O)NCc2ccc(OCCN(C)C)cc2)cc(OC)c1OC [Trimethobenzamide hydrochloride]	-0.218	-0.274	-0.94	-0.877	-0.32	-0.334
Nc1ccc(C(=O)O)c(O)c1 [4-aminosalicylic acid]	-0.488	-0.439	-0.159	-0.434	-0.444	-0.569
COc1ccc(CCN(C)CCCC(C#N)(c2ccc(OC)c(OC)c2)C(C)C)cc1OC (configuration not stated) [Verapamil hydrochloride]	2.51	2.93	2.24	0.413	2.46	1.49
CO[C@H]1/C=C/O[C@@]2(C)Oc3c(C)c(O)c4c(O)c(c(/C=N/N5CCN(C6CCCC6)CC5)c(O)c4c3C2=O)NC(=O)/C(C)=C\C=C\[C@H](C)[C@H](O)[C@@H](C)[C@@H](O)[C@@H](C)[C@H](OC(C)=O)[C@@H]1C [Rifapentine]	-0.344	-0.538	-0.546	-0.401	-0.461	-0.486
CN1[C@@H]2CC[C@H]1C[C@@H](OC(c1ccccc1)c1ccccc1)C2 [Benztropine mesylate]	2.51	2.77	3.07	3.74	2.51	2.8
CC1(C)S[C@@H]2[C@H](NC(=O)[C@H](C(=O)O)c3ccsc3)C(=O)N2[C@H]1C(=O)O [Ticarcillin sodium]	-0.466	-0.401	-0.165	-0.157	-0.403	-0.501
CC[N+](CC)(CC(=O)Nc1c(C)cccc1C)Cc1ccccc1 [Denatonium benzoate]	-0.32	-0.985	-0.241	-0.0671	-0.379	-0.548
C=C1/C(=C\C=C2/CCC[C@]3(C)[C@@H]([C@H](C)/C=C/[C@@H](O)C4CC4)CC[C@@H]23)C[C@@H](O)C[C@@H]1O [Calcipotriene]	0.563	1.43	0.734	0.316	0.659	0.179
Cc1c(-c2ccccc2)oc2c(C(=O)OCCN3CCCCC3)cccc2c1=O [Flavoxate hydrochloride]	-0.643	-0.619	-0.892	-0.899	-0.515	-0.534
CN[C@H](CC(C)C)C(=O)N[C@H]1C(=O)N[C@@H](CC(N)=O)C(=O)N[C@H]2C(=O)N[C@H]3C(=O)N[C@H](C(=O)N[C@H](C(=O)O)c4cc(O)cc(O)c4-c4cc3ccc4O)[C@H](O)c3ccc(c(Cl)c3)Oc3cc2cc(c3O[C@@H]2O[C@H](CO)[C@@H](O)[C@H](O)[C@H]2O[C@H]2C[C@](C)(N)[C@H](O)[C@H](C)O2)Oc2ccc(cc2Cl)[C@H]1O [Vancomycin hydrochloride]	-0.435	-0.0824	-0.355	-0.041	-0.42	-0.35
CC1CS(=O)(=O)CCN1/N=C/c1ccc([N+](=O)[O-])o1 (configuration not stated) [Nifurtimox]	-0.541	-0.54	0.0023	-0.211	-0.444	-0.628
CN[C@@H]1[C@@H](O[C@H]2O[C@H](CO)[C@@H](N)[C@H](O)[C@H]2O)OC2C[C@@H](N)[C@@H](O[C@H]3[C@H](O)[C@@H](O)[C@H](N)C[C@@H]3N)OC2[C@@H]1O (some centres not stated) [Apramycin]	-0.469	-0.358	-0.077	-0.329	-0.402	-0.523
CC(C)COCC(CN(Cc1ccccc1)c1ccccc1)N1CCCC1 (configuration not stated) [Bepridil hydrochloride]	1.46	1.74	-0.0149	-0.717	2.11	0.331
CN1CCN2c3ccccc3Cc3ccccc3C2C1 (configuration not stated) [Mianserine hydrochloride]	1.6	1.07	1.17	0.96	1.16	1.54
CC(=O)Nc1ccc(OCC(O)CNC(C)C)cc1 (configuration not stated) [Practolol]	-0.578	-0.861	-0.908	-0.531	-0.573	-0.506
COc1ccc2[nH]c([S+]([O-])Cc3ncc(C)c(OC)c3C)nc2n1 (configuration not stated) [Tenatoprazole]	-0.331	0.434	-0.478	0.112	-0.438	-0.258
NNc1nncc2ccccc12 [Hydralazine hydrochloride]	-0.438	-1.11	-0.55	-0.572	-0.474	-0.461
